Experimental data taken from ChEMBL document CHEMBL1961873, “Compounds: GSK PKIS; Assays: Nanosyn kinase panel” (2012).

target: T1, 3-phosphoinositide-dependent protein kinase 1 (Homo sapiens) (UniProt O15530); details: at 0.1 µM;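 note: values are mean inhibition of PDK1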
T1 sequence (whole entry): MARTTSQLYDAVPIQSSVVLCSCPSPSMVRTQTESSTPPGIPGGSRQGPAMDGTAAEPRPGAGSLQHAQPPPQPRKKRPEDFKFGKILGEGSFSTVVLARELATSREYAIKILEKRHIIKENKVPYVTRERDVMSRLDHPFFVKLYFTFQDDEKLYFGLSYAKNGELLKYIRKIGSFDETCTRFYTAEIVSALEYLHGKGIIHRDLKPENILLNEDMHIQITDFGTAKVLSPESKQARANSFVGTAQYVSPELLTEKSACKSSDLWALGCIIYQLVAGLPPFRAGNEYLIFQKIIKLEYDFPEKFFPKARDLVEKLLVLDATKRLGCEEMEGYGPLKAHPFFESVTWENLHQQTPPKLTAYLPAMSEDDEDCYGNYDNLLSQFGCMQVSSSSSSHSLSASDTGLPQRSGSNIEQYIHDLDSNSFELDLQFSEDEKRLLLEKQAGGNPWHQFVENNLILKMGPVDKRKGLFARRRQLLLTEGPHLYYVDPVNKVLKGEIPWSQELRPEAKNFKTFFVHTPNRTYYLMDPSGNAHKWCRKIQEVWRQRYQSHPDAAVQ

| SMILES | inhibition [%] |
| --- | --- |
| CCCN1CCC=C(c2ccc(Nc3nc(Nc4ccccc4C(N)=O)c4cc[nH]c4n3)c(C)c2)C1 | -0.1 |
| CS(=O)(=O)CCNCc1nc(-c2ccc3ncnc(Nc4ccc(F)c(Cl)c4)c3c2)cs1 | 1.98 |
| COc1cc2c(cc1Nc1nc(N3CCc4ccccc43)c3cc[nH]c3n1)N(C(=O)CN(C)C)CC2 | 1.89 |
| COc1cc2ncn(-c3cc(OCc4ccccc4Cl)c(C(N)=O)s3)c2cc1OC | 7.8 |
| CS(=O)(=O)CCNCc1ccc(-c2ccc3ncnc(Nc4ccc(OCc5ccccc5)c(Cl)c4)c3c2)o1 | -0.51 |
| Nc1ncnc2occ(-c3ccc(NC(=O)Nc4cccc(C(F)(F)F)c4)cc3)c12 | -1.02 |
| COc1ccc(-c2ccncc2)cc1C(N)=O | 1.13 |
| Fc1cccc(COc2ccc(Nc3ncnc4cc(-c5ccc[nH]5)sc34)cc2Cl)c1 | 1.86 |
| CCn1c(-c2nonc2N)nc2c(N3CCCC3)nccc21 | -1.76 |
| Cc1nn(C)c2cc(N(C)c3ccnc(Nc4cccc(S(N)(=O)=O)c4)n3)ccc12 | 1.33 |
| CC(=O)Nc1cccc(C#Cc2cncnc2Nc2ccc(OCc3cccc(F)c3)c(Cl)c2)n1 | -0.76 |
| Nc1nc(-c2ccc3c(c2)C(=Cc2cc(Br)c(O)c(Br)c2)C(=O)N3)cs1 | -1.98 |
| CCN1CCC(CC(=O)Nc2n[nH]c3nc(-c4cccs4)c(Br)cc23)CC1 | -2.02 |
| COc1ccc2cc(-c3c(-c4ccncc4)nc(-c4ccc([S+](C)[O-])cc4)n3C)ccc2c1 (stereo not drawn) | 0.4 |
| NS(=O)(=O)c1ccc(N/N=C2\C(=O)Nc3ccc(C(=O)NCCc4c[nH]cn4)cc32)cc1 | 14.2 |
| CS(=O)(=O)CCNCc1ccc(-c2ccc3ncnc(Nc4ccc(OCc5cccc(F)c5)c(C(F)(F)F)c4)c3c2)o1 | 2.02 |
| Nc1nc(-c2ccccn2)c(-c2ccc3ncccc3n2)s1 | 1.75 |

| SMILES | inhibition [%] |
| --- | --- |
| c1cnn2ncc(-c3ccnc(Nc4ccc5c(c4)OCCO5)n3)c2c1 | 4.84 |
| Cc1ccc(C(=O)NC2CCCCC2)cc1-c1ccc(C(=O)NCC2CC2)cc1 | 3.8 |
| CS(=O)(=O)Nc1ccc(N/C=C2\C(=O)Nc3ccccc32)cc1 | 2.23 |
| CC1=C(C(=O)Nc2ccc3[nH]ncc3c2)C(c2ccc3ccccc3c2)CC(=O)N1 (stereo not drawn) | 2.2 |
| CC1=C(C(=O)Nc2ccc3[nH]ncc3c2)C(c2ccc(Cl)c(Cl)c2)CC(=O)N1 (stereo not drawn) | 3.64 |
| COc1ccc(COc2ccc(Cc3cnc(N)nc3N)cc2OC)cc1 | 1.69 |
| NCc1ccc(-c2nc(-c3ccc(Cl)c(O)c3)c(-c3ccncc3)[nH]2)cc1 | 2.25 |
| COc1cc2ncn(-c3cc(O[C@@H](C)c4ccccc4Cl)c(C(N)=O)s3)c2cc1OC | 0.82 |
| CCc1cccc(NC(=O)Nc2ccc(Oc3ccc4nc(NC(=O)OC)[nH]c4c3)cc2)c1 | 2.37 |
| CCn1c(-c2nonc2N)nc2cncc(C(=O)N3CCNCC3)c21 | 2.8 |
| O=C1Nc2ccc(C(=O)c3ccco3)cc2C1=Cc1cc(Cl)c(O)c(Cl)c1 | 3.22 |
| COc1ccc(-c2coc3ncnc(N)c23)cc1 | 0.68 |
| CCn1c(-c2nonc2N)nc2cncc(C(=O)N3CC[C@H](N)C3)c21 | 9.36 |
| Cc1cccc(-c2n[nH]cc2-c2ccc3ncccc3n2)n1 | 1.02 |
| NS(=O)(=O)c1cccc(-c2ccc3c(NC(=O)C4CC4)n[nH]c3c2)c1 | -1.98 |
| COC(=O)Nc1nc2cc(Oc3ccc(NC(=O)Nc4cccc(C(=O)O)c4)cc3)ccc2[nH]1 | 2.53 |
| CN1CCC(C(=O)Nc2n[nH]c3nnc(-c4ccccc4)cc23)CC1 | 0.14 |

target: cAMP-dependent protein kinase catalytic subunit alpha (Homo sapiens) (UniProt P17612); details: at 0.1 µM;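 note: reported value is the mean percent inhibition of PKA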

| SMILES | inhibition [%] |
| --- | --- |
| CCCN1CCC=C(c2ccc(Nc3nc(Nc4ccccc4C(N)=O)c4cc[nH]c4n3)c(C)c2)C1 | 2.92 |
| CS(=O)(=O)CCNCc1nc(-c2ccc3ncnc(Nc4ccc(F)c(Cl)c4)c3c2)cs1 | 1.17 |
| COc1cc2c(cc1Nc1nc(N3CCc4ccccc43)c3cc[nH]c3n1)N(C(=O)CN(C)C)CC2 | 1.41 |
| COc1cc2ncn(-c3cc(OCc4ccccc4Cl)c(C(N)=O)s3)c2cc1OC | -0.08 |
| CS(=O)(=O)CCNCc1ccc(-c2ccc3ncnc(Nc4ccc(OCc5ccccc5)c(Cl)c4)c3c2)o1 | -0.81 |
| Nc1ncnc2occ(-c3ccc(NC(=O)Nc4cccc(C(F)(F)F)c4)cc3)c12 | 2.38 |
| COc1ccc(-c2ccncc2)cc1C(N)=O | 2.54 |
| Fc1cccc(COc2ccc(Nc3ncnc4cc(-c5ccc[nH]5)sc34)cc2Cl)c1 | -2.47 |
| CCn1c(-c2nonc2N)nc2c(N3CCCC3)nccc21 | -0.34 |
| Cc1nn(C)c2cc(N(C)c3ccnc(Nc4cccc(S(N)(=O)=O)c4)n3)ccc12 | 2.03 |
| CC(=O)Nc1cccc(C#Cc2cncnc2Nc2ccc(OCc3cccc(F)c3)c(Cl)c2)n1 | 2.4 |
| Nc1nc(-c2ccc3c(c2)C(=Cc2cc(Br)c(O)c(Br)c2)C(=O)N3)cs1 | -0.95 |
| CCN1CCC(CC(=O)Nc2n[nH]c3nc(-c4cccs4)c(Br)cc23)CC1 | -1.4 |
| COc1ccc2cc(-c3c(-c4ccncc4)nc(-c4ccc([S+](C)[O-])cc4)n3C)ccc2c1 (stereo not drawn) | 1.97 |
| NS(=O)(=O)c1ccc(N/N=C2\C(=O)Nc3ccc(C(=O)NCCc4c[nH]cn4)cc32)cc1 | 2.18 |
| CS(=O)(=O)CCNCc1ccc(-c2ccc3ncnc(Nc4ccc(OCc5cccc(F)c5)c(C(F)(F)F)c4)c3c2)o1 | 1.79 |
| Nc1nc(-c2ccccn2)c(-c2ccc3ncccc3n2)s1 | 1.32 |

| SMILES | inhibition [%] |
| --- | --- |
| c1cnn2ncc(-c3ccnc(Nc4ccc5c(c4)OCCO5)n3)c2c1 | 1.74 |
| Cc1ccc(C(=O)NC2CCCCC2)cc1-c1ccc(C(=O)NCC2CC2)cc1 | 3.21 |
| CS(=O)(=O)Nc1ccc(N/C=C2\C(=O)Nc3ccccc32)cc1 | -2 |
| CC1=C(C(=O)Nc2ccc3[nH]ncc3c2)C(c2ccc3ccccc3c2)CC(=O)N1 (stereo not drawn) | 7.18 |
| CC1=C(C(=O)Nc2ccc3[nH]ncc3c2)C(c2ccc(Cl)c(Cl)c2)CC(=O)N1 (stereo not drawn) | 7.32 |
| COc1ccc(COc2ccc(Cc3cnc(N)nc3N)cc2OC)cc1 | 4.69 |
| NCc1ccc(-c2nc(-c3ccc(Cl)c(O)c3)c(-c3ccncc3)[nH]2)cc1 | 1.31 |
| COc1cc2ncn(-c3cc(O[C@@H](C)c4ccccc4Cl)c(C(N)=O)s3)c2cc1OC | 4.37 |
| CCc1cccc(NC(=O)Nc2ccc(Oc3ccc4nc(NC(=O)OC)[nH]c4c3)cc2)c1 | 2.93 |
| CCn1c(-c2nonc2N)nc2cncc(C(=O)N3CCNCC3)c21 | 4.17 |
| O=C1Nc2ccc(C(=O)c3ccco3)cc2C1=Cc1cc(Cl)c(O)c(Cl)c1 | 1.97 |
| COc1ccc(-c2coc3ncnc(N)c23)cc1 | 1.5 |
| CCn1c(-c2nonc2N)nc2cncc(C(=O)N3CC[C@H](N)C3)c21 | 49.1 |
| Cc1cccc(-c2n[nH]cc2-c2ccc3ncccc3n2)n1 | 1.12 |
| NS(=O)(=O)c1cccc(-c2ccc3c(NC(=O)C4CC4)n[nH]c3c2)c1 | -0.94 |
| COC(=O)Nc1nc2cc(Oc3ccc(NC(=O)Nc4cccc(C(=O)O)c4)cc3)ccc2[nH]1 | -3.91 |
| CN1CCC(C(=O)Nc2n[nH]c3nnc(-c4ccccc4)cc23)CC1 | 2.6 |
